High-throughput results: PubChem BioAssay, National Center for Advancing Translational Sciences (NCATS)
Pf growth 48h: P. falciparum growth inhibition at 48 hours (one generation) | P. falciparum luciferase growth in erythrocytes, 48 h | Potency, µM (titrated, usually from 28.7 µM), for the others: at the highest dose activity change, negative = inhibition, usual class: inhibitors | 310,000 compounds, 5.9% hits; note: potency is the fitted concentration of half-maximal effect
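Cell-based growth assay: transgenic P. falciparum expressing firefly luciferase, cultured in red cells within RPMI 1640 containing 0.5% w/v Albumax, 24 mM bicarbonate and gentamycin. A drop in luciferase activity indicates inhibition.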
HCMV antiviral: blocks human cytomegalovirus replication. HFF cells, HCMV-luciferase reporter, 72 h; active compounds read low. activity change, negative = inhibition, % at 57.5 µM. 410,000 compounds, 4.5% hits. AID 1259415; in the data active = activity change below about -60%; inconclusive = no clear call, values can overlap the other calls; inactive = above about -39%
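Human foreskin fibroblasts infected with luciferase-reporter HCMV at MOI 1 PFU/cell, compounds at two doses. Luciferase measured 72 h post infection; normalized to buffer-only basal and Salinomycin (10uM) controls.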
Sm TGR inh: S. mansoni TGR enzyme inhibition; Q962Y6; purified TGR, DTNB reduction, TNB absorbance 405 nm; Potency, µM (top dose mostly 114 µM), for the others: top-dose activity change, negative = inhibition, hits mostly inhibitors; 360,000 compounds, 3% hits; AID 485364; note: potency is the fitted concentration of half-maximal effect; nearly all actives have a fitted effect of over 60% in size
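Kinetic colorimetric format: TGR-catalysed, NADPH-driven DTNB reduction monitored via TNB absorbance. Enzyme dispensed at 20 nM; compound exposure 15 min at room temperature before reaction start.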
Pf growth 96h: P. falciparum growth inhibition at 96 hour, primary screen for plastid delayed-death inhibitors | P. falciparum luciferase reporter growth, 96 h | Potency, µM (series often up to 28.7 µM), for the others: top-dose activity change, negative = inhibition, hits mostly inhibitors | 320,000 compounds, 6.9% hits; note: potency is the fitted concentration of half-maximal effect
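Delayed-death screen, second-generation endpoint: infected erythrocytes, 2% hematocrit, 0.05% parasitemia final; 96 hours at 37 C, 5% CO2; luciferase detection reagent; luminescence decrease equals reduced growth.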
FBPA Giardia inh: Giardia lamblia aldolase inhibition. 290,000 compounds, 0.71% hits. AID 2451. purified Giardia FBPA. Potency, µM (top dose mostly 59.6 µM), for inactives: at the top dose activity, negative = inhibition, most hits filed as inhibitors. A8B2U2; note: potency is the fitted concentration of half-maximal effect; nearly all actives have a fitted effect of over 55% in size
Target sequence (A8B2U2 whole entry, looked up): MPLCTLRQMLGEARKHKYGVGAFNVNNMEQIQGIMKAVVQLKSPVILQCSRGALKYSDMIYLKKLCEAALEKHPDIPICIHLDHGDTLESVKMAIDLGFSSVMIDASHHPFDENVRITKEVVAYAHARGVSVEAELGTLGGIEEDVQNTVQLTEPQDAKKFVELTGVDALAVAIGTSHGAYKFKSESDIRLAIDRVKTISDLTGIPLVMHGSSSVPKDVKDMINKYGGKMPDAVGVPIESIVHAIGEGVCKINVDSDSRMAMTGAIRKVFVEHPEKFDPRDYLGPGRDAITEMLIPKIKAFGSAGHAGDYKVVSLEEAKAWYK
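Giardia FBPA (40 nM reagent) was preincubated 10 min at RT with compound (up to 57.5 uM final), then substrate plus GAPDH/TPI/NAD/arsenate coupling system with diaphorase/resazurin was added; resorufin fluorescence (525/598 nm) was read after 20 min.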
Numbers without * were called inactive. Rows were chosen to be rich in hits. Some 14% of all compounds tested hit in one or more screens of this group. Unless noted, calls come from the whole dose curve; as a rule, active = well fitted curve in the direction sought with a large enough effect; inconclusive = small, poorly fitted or top-dose-only effect, or another doubt; inactive = no such curve, though single readings can be large; an effect the other way counts as inactive or inconclusive. % is set by controls: 0 for no effect and ±100 for the full control effect.

Results for Cc1ccc(-n2cc(CN(C)CCc3cn[nH]c3)c(-c3cccc(C)c3)n2)cc1 ?
Pf growth 48h: inconclusive; HCMV antiviral: inconclusive; Sm TGR inh: 10%; Pf growth 96h: 3%; FBPA Giardia inh: 3%

How did COc1ncc2ncc(=O)n(C3CC3)c2n1 do in these assays?
FBPA Giardia inh: -1%

How did CC(=O)N1c2ccc(S(=O)(=O)N3CCC(C(=O)Nc4cc(C)ccn4)CC3)cc2CC1C (stereo unspecified) do in these assays?
Pf growth 48h: inconclusive; HCMV antiviral: -69*; Sm TGR inh: -6%; Pf growth 96h: inconclusive; FBPA Giardia inh: 14%

What do the screens show for `C/C(=N\Nc1nc2ccccc2[nH]1)c1ccccn1`?
Pf growth 48h: 2.9µM*; HCMV antiviral: -98*; Sm TGR inh: -10%; Pf growth 96h: inconclusive; FBPA Giardia inh: -22%

How did Cc1cc(C)n2nc(SCC(=O)NC3CCCCC3)nc2n1 do in these assays?
Pf growth 48h: -1%; HCMV antiviral: 0; Sm TGR inh: -6%; Pf growth 96h: 13µM*

What do the screens show for `O=C(c1cccc(F)c1)N(Cc1nc2ccccc2c(=O)[nH]1)C1CCCC1`?
Pf growth 48h: 6.6µM*; HCMV antiviral: 8; Sm TGR inh: 6%; Pf growth 96h: inconclusive; FBPA Giardia inh: -3%

How did COc1ccc(S(=O)(=O)N2CCCCC2)cc1C(=O)N1CCCC1 do in these assays?
Pf growth 48h: -7%; HCMV antiviral: 35; Sm TGR inh: 3%; Pf growth 96h: 2.3µM*

How did COc1ccc(C2CC(c3cccs3)=NN2C(=S)Nc2ccccc2)cc1OC (stereo unspecified) do in these assays?
Pf growth 48h: 6.6µM*; HCMV antiviral: -32; Sm TGR inh: -11%; Pf growth 96h: 9.3µM*; FBPA Giardia inh: -10%

Results for C[C@@H](C(=O)OCC(=O)NCCc1ccc(S(N)(=O)=O)cc1)N1C(=O)C2CCCCC2C1=O (stereo partly specified) ?
Pf growth 48h: 3%; HCMV antiviral: -80*; Sm TGR inh: 16%; Pf growth 96h: 5%; FBPA Giardia inh: -1%

Results for CCOC(=O)Cc1c(C)nc2c(-c3ccc(OC)c(OC)c3)c(C)nn2c1C ?
HCMV antiviral: -23; Sm TGR inh: -2%

How did O=C(Nc1ccc(S(=O)(=O)N2CCCC2)cc1)c1ccc(CN2CCOCC2)cc1 do in these assays?
Pf growth 48h: inconclusive; HCMV antiviral: -81*; Sm TGR inh: -10%; Pf growth 96h: 24%; FBPA Giardia inh: -3%

How did C=CCOc1ccc(/C=C2\SC(=S)N(NS(=O)(=O)c3ccccc3)C2=O)cc1 do in these assays?
Pf growth 48h: 16%; HCMV antiviral: 19; Sm TGR inh: 24%; Pf growth 96h: 2%; FBPA Giardia inh: inconclusive

What do the screens show for `Cc1[nH]n(-c2ccccc2)c(=O)c1C(c1ccccc1C(=O)O)c1c(C)[nH]n(-c2ccccc2)c1=O`?
Pf growth 48h: -25%; HCMV antiviral: 20; Sm TGR inh: -1%; Pf growth 96h: -22%; FBPA Giardia inh: -21%

Results for CCOC(=O)c1ccc(N=C2SC(C(=O)Nc3ccc(C(=O)O)cc3)CC(=O)N2Cc2cccs2)cc1 (stereo unspecified) ?
Pf growth 48h: inconclusive; HCMV antiviral: -71*; Sm TGR inh: 4%; Pf growth 96h: 13%; FBPA Giardia inh: -4%

What do the screens show for `O=C(Nc1ccc(N2CCCC2)c(Cl)c1)c1ccc([N+](=O)[O-])o1`?
Pf growth 48h: inconclusive; HCMV antiviral: -89*; Sm TGR inh: inconclusive; Pf growth 96h: inconclusive; FBPA Giardia inh: inconclusive

Results for CC1CC(C)(C)OC(c2ccc(C(C)C)cc2)O1 (stereo unspecified) ?
HCMV antiviral: -14

Results for Nc1ccc(S(=O)(=O)Nc2nccc(/C=C/c3cccc([N+](=O)[O-])c3)n2)cc1 ?
HCMV antiviral: -29
